# Test results from PubChem BioAssay.
# A number with no mark means an inactive call. Active and inactive are the calls of the source. Unless noted, no stated cut-off is given here; in the data, active means inhibition above about 42%; inactive means the rest.
# What was measured:
# [1] = target: Nuclear receptor coactivator 3 (Homo sapiens) (UniProt Q9Y6Q9); assay: SRC3 coactivator transcriptional activity inhibitors, confirmation, cell-based, luminescence, quadruplicate (AID 588792;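 active means mean inhibition over 43.08%, the solvent-only control mean plus 3 SD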;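 further: 0% = DMSO treated cells and 100% = gossypol at 36 µM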); conditions: HEK293 GAL4-SRC3 luciferase reporter, at 3.6 µM, stronger effect = higher value
# [2] = test system: transactivating tegument protein VP16 (Human herpesvirus 1), Gal4-VP16 luciferase reporter; assay: VP16 transactivation inhibitors, counter-screen for SRC3 inhibitor project, cell-based, luminescence, high throughput (AID 588794; in the data active means inhibition above about 30%); conditions: mammalian cells, VP16-driven luciferase reporter luminescence; at 3.6 µM; stronger effect = higher value
# [3] = target: Nuclear receptor coactivator 1 (Homo sapiens) (UniProt Q15788); assay: SRC1 coactivator transcriptional activity inhibitors, confirmation, cell-based, luminescence, quadruplicate (AID 588820;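 active means mean inhibition above 46.68%, the untreated control wells mean plus 3 SD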;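 further: 0% = DMSO wells and 100% = gossypol 36 µM treated wells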); conditions: HEK293 GAL4-SRC1 luciferase reporter, at 3.6 µM, stronger effect = higher value
# [4] = VP16 transactivation inhibitors, counter-screen for SRC1 inhibitor project, cell-based, luminescence, high throughput (AID 588824; in the data active means inhibition above about 25%); conditions: cell-based VP16 transactivation luciferase luminescence; at 3.6 µM; stronger effect = higher value
# [5] = StAR promoter reporter inhibitors, counter-screen for LRH-1 inverse agonist project, cell-based, luminescence, high throughput (AID 651611; in the data active means inhibition above about 28%); conditions: StAR promoter luciferase reporter counterscreen, at 3.6 µM, stronger effect = higher value
# [6] = target: Nuclear receptor subfamily 5 group A member 2 (Homo sapiens) (UniProt O00482); assay: LRH-1 (NR5A2) inverse agonists, retest, confirmation, cell-based, luminescence (AID 651613); conditions: cell-based LRH-1 luciferase reporter, inverse agonism; at 3.6 µM; stronger effect = higher value;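 further: HEK293T cells co-transfected with LRH-1 and StAR promoter luciferase reporter; 0% = vehicle wells and 100% = parental cells lacking receptor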
# [7] = target: Steroidogenic factor 1 (Homo sapiens) (UniProt Q13285); assay: SF1 (NR5A1) inverse agonists, counter-screen for LRH-1 inverse agonist project, cell-based, luminescence, high throughput (AID 651614; in the data active means inhibition above about 44%;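 further: cells cotransfected with StAR promoter reporter and SF1 expression vector; 0% = vehicle on cells with receptor and 100% = vehicle on cells lacking receptor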); conditions: cell-based SF1 luciferase reporter, at 3.6 µM, stronger effect = higher value
# [8] = VP16 transactivation reporter inhibitors, counter-screen for LRH-1 inverse agonist project, cell-based, luminescence, high throughput (AID 651615; in the data active means inhibition above about 33%); conditions: Gal4-VP16 luciferase reporter cells, at 3.6 µM, stronger effect = higher value
# [9] = test system: transactivating tegument protein VP16 (Human herpesvirus 1); assay: VP16 transactivation reporter inhibitors, counter-screen for SRC2 inhibitor project, cell-based, luminescence, single concentration (AID 652007; in the data active means inhibition above about 36%); conditions: cell-based VP16 transactivation luciferase reporter, at 8.9 µM, stronger effect = higher value
# [10] = target: Nuclear receptor coactivator 2 (Homo sapiens) (UniProt Q15596); assay: SRC2 coactivator transcriptional activity inhibitors, confirmation, cell-based, luminescence, HEK293, triplicate (AID 652008;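 active means mean inhibition above 46.5%, the solvent-only control mean plus 3 SD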;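 further: 0% = DMSO-treated cells and 100% = Gossypol at 36 µM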); conditions: HEK293 GAL4-SRC2 luciferase reporter, at 8.9 µM, stronger effect = higher value
# Sequence of Nuclear receptor coactivator 2 (Homo sapiens) (Q15596 whole entry, looked up, the tested form may be a part): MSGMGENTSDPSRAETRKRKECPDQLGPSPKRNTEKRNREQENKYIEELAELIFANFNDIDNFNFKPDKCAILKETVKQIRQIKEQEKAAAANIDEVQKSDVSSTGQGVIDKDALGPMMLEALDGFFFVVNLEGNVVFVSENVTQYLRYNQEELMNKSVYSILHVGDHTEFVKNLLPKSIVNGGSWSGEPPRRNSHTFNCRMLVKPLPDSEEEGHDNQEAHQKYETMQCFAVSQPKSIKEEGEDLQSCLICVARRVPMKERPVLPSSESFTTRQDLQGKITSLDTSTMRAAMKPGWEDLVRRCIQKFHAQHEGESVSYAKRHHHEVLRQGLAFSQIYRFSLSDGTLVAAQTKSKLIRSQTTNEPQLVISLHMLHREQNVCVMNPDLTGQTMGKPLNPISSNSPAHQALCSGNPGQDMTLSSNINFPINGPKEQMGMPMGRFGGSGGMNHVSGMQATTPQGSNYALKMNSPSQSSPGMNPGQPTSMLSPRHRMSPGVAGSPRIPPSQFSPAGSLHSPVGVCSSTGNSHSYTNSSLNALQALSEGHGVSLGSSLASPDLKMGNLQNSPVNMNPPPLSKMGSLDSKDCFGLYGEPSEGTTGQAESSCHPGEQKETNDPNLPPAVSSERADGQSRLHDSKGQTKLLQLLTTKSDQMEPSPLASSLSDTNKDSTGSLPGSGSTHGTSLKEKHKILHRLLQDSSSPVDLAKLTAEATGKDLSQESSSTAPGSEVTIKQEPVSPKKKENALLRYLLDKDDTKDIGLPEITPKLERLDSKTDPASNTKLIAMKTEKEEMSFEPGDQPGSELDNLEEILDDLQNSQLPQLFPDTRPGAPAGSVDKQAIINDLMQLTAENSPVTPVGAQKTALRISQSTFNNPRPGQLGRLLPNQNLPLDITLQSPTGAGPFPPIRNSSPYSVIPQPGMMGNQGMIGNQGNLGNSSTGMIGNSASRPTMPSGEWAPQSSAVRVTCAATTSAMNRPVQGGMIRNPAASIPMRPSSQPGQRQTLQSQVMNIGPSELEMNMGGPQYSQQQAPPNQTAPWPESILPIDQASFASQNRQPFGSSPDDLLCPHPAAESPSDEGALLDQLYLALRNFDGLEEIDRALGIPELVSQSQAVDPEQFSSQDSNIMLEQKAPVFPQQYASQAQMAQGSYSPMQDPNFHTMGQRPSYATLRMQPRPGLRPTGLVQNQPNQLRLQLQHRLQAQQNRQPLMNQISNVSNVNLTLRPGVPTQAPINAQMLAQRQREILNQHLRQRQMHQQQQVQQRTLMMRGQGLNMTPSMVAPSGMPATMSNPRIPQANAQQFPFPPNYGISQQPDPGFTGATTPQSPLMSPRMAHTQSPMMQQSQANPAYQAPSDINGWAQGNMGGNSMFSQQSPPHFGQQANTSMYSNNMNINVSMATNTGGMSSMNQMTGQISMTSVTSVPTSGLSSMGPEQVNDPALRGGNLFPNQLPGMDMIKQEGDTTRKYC
# Sequence of Steroidogenic factor 1 (Homo sapiens) (Q13285 whole entry, looked up, the tested form may be a part): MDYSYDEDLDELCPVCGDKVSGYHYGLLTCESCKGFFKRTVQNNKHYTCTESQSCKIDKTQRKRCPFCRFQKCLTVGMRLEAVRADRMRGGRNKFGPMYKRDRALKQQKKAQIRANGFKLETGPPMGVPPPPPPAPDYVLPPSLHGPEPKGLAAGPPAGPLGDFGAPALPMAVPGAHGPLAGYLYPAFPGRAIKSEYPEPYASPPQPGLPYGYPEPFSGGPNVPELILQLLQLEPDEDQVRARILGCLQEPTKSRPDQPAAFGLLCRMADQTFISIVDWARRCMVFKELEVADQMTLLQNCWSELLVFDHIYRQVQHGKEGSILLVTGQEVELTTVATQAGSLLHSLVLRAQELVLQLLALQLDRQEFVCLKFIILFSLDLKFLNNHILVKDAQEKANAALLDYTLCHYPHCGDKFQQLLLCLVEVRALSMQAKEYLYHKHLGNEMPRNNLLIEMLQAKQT
# Sequence of Nuclear receptor coactivator 1 (Homo sapiens) (Q15788 whole entry, looked up, the tested form may be a part): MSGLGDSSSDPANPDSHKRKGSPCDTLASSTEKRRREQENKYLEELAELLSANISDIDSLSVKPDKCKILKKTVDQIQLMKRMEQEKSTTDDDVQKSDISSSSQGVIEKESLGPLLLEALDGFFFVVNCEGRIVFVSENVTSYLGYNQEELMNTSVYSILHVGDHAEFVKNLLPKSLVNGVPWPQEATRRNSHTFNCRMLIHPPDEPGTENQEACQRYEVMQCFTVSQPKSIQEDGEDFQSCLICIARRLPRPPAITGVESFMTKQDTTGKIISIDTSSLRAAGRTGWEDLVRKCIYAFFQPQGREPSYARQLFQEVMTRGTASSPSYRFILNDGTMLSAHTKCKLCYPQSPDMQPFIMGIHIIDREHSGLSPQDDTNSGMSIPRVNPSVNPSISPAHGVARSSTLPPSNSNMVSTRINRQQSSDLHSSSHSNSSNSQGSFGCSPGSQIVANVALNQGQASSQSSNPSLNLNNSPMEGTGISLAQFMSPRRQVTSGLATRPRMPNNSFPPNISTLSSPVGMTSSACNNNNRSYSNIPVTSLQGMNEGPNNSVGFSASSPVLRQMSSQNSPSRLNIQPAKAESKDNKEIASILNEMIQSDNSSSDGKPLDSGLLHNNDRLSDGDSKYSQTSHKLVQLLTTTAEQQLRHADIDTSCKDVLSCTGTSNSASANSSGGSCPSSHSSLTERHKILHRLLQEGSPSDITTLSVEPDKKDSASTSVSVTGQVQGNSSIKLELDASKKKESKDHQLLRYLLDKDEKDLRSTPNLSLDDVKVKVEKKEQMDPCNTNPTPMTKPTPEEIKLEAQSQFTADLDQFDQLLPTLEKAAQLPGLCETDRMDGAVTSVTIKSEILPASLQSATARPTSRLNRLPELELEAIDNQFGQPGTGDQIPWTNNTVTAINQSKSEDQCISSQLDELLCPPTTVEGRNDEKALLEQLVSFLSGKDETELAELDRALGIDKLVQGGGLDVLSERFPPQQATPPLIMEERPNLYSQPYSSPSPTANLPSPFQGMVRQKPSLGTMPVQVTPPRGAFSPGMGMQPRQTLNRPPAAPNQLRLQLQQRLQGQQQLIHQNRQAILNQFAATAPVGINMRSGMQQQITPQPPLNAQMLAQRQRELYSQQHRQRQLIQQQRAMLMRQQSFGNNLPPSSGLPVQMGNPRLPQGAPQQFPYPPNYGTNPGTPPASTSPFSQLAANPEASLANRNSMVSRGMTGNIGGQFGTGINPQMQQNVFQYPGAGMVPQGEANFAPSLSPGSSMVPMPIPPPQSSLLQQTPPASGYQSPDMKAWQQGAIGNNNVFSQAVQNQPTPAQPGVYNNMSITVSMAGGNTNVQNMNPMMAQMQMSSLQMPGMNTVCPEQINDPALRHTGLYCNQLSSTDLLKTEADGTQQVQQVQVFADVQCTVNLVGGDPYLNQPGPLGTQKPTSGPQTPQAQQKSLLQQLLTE
# Sequence of Nuclear receptor subfamily 5 group A member 2 (Homo sapiens) (O00482 whole entry, looked up): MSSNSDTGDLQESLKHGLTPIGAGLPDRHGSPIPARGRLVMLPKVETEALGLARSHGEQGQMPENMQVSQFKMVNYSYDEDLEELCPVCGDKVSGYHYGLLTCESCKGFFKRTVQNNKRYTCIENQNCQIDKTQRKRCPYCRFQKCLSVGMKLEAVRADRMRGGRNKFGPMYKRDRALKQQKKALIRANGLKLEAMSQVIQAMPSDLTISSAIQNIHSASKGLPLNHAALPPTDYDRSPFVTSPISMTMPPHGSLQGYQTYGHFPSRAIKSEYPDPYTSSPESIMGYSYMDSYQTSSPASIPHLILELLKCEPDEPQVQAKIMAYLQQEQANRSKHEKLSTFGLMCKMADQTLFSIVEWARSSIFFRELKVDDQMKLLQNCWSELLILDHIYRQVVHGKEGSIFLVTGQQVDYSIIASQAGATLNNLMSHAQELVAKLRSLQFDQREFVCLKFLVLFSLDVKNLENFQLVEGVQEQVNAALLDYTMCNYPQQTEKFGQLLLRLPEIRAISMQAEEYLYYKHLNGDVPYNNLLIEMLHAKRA
Compound,inhibition [1],inhibition [2],inhibition [3],inhibition [4],inhibition [5],inhibition [6],inhibition [7],inhibition [8],inhibition [9],inhibition [10]
Cc1ccc(/C=C2/SC(=S)N(CCCC(=O)Nc3ccc(O)cc3)C2=O)cc1,57% (active),12.8%,41.2%,3.55%,55% (active),6.39%,52.3% (active),-5.05%,43.6% (active),54.1% (active)
O=C(NCc1cccnc1)/C(=C\c1ccc(-c2ccc(Br)cc2)o1)S(=O)(=O)c1ccccc1,72.6% (active),56.9% (active),51.7% (active),55.1% (active),62.3% (active),92.3% (active),82% (active),80.8% (active),71.1% (active),68.7% (active)
S=C(Nc1ccccc1)Nc1ccc(OCc2ccc(Cl)cc2Cl)cc1,46.7% (active),25.4%,43.6%,24.4%,63.4% (active),72.3% (active),59.5% (active),39.4% (active),83.7% (active),93.9% (active)
CC(C)c1ccc(/C=C(\c2nc3ccccc3[nH]2)S(=O)(=O)c2ccccc2)cc1,54.2% (active),39.6% (active),-0.35%,24.9%,33.9% (active),54.6% (active),54.7% (active),46.6% (active),36.6% (active),49.3% (active)
CC(C)(C)OC(=O)NCCCCCc1cn([C@@H](CO)C(=O)NCCCCCCCCCCC(=O)N2CCN(C(=O)OC(C)(C)C)CC2)nn1,23.4%,66.8% (active),0.34%,71.4% (active),59.5% (active),69.4% (active),69.9% (active),80.6% (active),55% (active),48.7% (active)
C=C1C(=O)C2=CC1CCC(=O)C1(C)CCC(OC(C)=O)C(C)(C)C1CC2O (stereo not given),35.4%,53.2% (active),8.46%,51.3% (active),30.3% (active),3.03%,33.2%,56.1% (active),33.9%,41.2%
CC1CCc2c(sc(NC(=O)CSc3ncn[nH]3)c2C#N)C1 (stereo not given),56% (active),66.1% (active),31.9%,61.4% (active),32.5% (active),56.7% (active),39.5%,61.9% (active),87% (active),90.2% (active)
Cc1c(/C(O)=C2/C(=O)C(=O)N(Cc3cccnc3)C2c2ccccn2)cnn1-c1ccccc1 (stereo not given),38.2%,3.13%,20.1%,-13.8%,42% (active),23.4%,36.8%,7.05%,11.9%,52.3% (active)
CC(C)(C)c1ccc(C(=O)Nc2sc3c(c2C(=O)O)CCC3)cc1,48.4% (active),73% (active),42.3%,73.4% (active),77.2% (active),95.7% (active),90.7% (active),77.3% (active),8.37%,10.1%
Cc1ccc2oc(/N=C(\N)NC(=O)C(C)(C)C)nc2c1,82.8% (active),73.6% (active),65.2% (active),61.1% (active),80.4% (active),51.4% (active),75.4% (active),61.7% (active),77.6% (active),91.5% (active)
COC(=O)CCn1nnc(-c2ccc(C(C)C)cc2)n1,55.4% (active),38.7% (active),40.5%,35.6% (active),48.7% (active),55% (active),46.7% (active),39.9% (active),58.8% (active),92.6% (active)
OCC1OC(n2ccc3c(NO)ncnc32)C(O)C1O (stereo not given),93.2% (active),88.2% (active),48.2% (active),87.4% (active),93.5% (active),108% (active),97% (active),96% (active),53.9% (active),51.5% (active)
O=C(COc1ccc(Cl)cc1Cl)Nc1ccccn1,56.2% (active),53.6% (active),32.1%,48.2% (active),46.9% (active),27.2%,60.6% (active),32.3% (active),67.4% (active),85.2% (active)
Cc1cc(C(=O)COC(=O)c2ccccc2O)c(C)n1Cc1cccs1,85.3% (active),84.9% (active),71.1% (active),74.4% (active),85% (active),59% (active),80.2% (active),73.6% (active),81% (active),92.7% (active)
Cc1ccc(C(=O)N/N=C/c2ccc([N+](=O)[O-])s2)cc1,54.5% (active),39.1% (active),33.7%,44.4% (active),70.3% (active),83.9% (active),75.6% (active),52.3% (active),82.5% (active),92.4% (active)
O=c1cnnc(N/N=C/c2ccccn2)[nH]1,81.9% (active),68.9% (active),76% (active),54.8% (active),87.7% (active),103% (active),83.3% (active),65.3% (active),-24.3%,26.5%
O=C(NCc1cccnc1)/C(=C/c1ccc(-c2ccc(Cl)cc2)o1)S(=O)(=O)c1ccccc1,76.5% (active),62.8% (active),48.1% (active),47% (active),47.5% (active),79.5% (active),78.1% (active),77.2% (active),70.2% (active),50.4% (active)
CCN1/C(=C/c2sc(-c3ccccc3C)c[n+]2C)Sc2ccccc21,76.8% (active),86% (active),61.9% (active),82.8% (active),74.7% (active),105% (active),94.7% (active),89.2% (active),44.1% (active),34.1%
CCOC(=O)c1ccc(NC(=O)c2ccc(C)c(S(=O)(=O)N3CCOCC3)c2)cc1,31.4%,47.9% (active),3.47%,54.1% (active),65.1% (active),50.5% (active),66.5% (active),66% (active),47.4% (active),33.8%
O=C(OC(c1ccccc1)c1nccc2ccccc12)c1ccccc1 (stereo not given),57.4% (active),42.8% (active),26.3%,21.7%,43.4% (active),-16.8%,45.4% (active),-4.96%,30.1%,67.6% (active)
Cc1nc2c(-c3ccc(F)cc3)cnn2c(N)c1-c1ccccc1,55.5% (active),38.8% (active),29.6%,7.29%,6.33%,-102%,-17.6%,-0.77%,74.5% (active),79.6% (active)
CCCC(=O)Nc1ccc(C(=O)N/N=C/c2ccc([N+](=O)[O-])o2)cc1,88.8% (active),69.5% (active),74.8% (active),66.5% (active),86.9% (active),102% (active),95.1% (active),80.5% (active),23.3%,53.8% (active)
Cc1cc(C(=O)CSc2nc3ccccc3[nH]2)c(C)n1CC1CCCO1 (stereo not given),5.02%,30.5% (active),-86.8%,-6.65%,-34.6%,-80.8%,-1.87%,32.9% (active),31.5%,50.9% (active)
CC1CCC(C(C)C)C(OC(=O)Cn2c(-c3ccc(F)cc3)[n+](C)c3ccccc32)C1 (stereo not given),69.1% (active),45.8% (active),25.4%,38.6% (active),23.7%,108% (active),59.9% (active),93.7% (active),26.2%,34.6%
O=C(NCCc1ccccc1)c1ccc2c(c1)OCCO2,41.6%,11.9%,-81.6%,0.41%,29.6% (active),-10.6%,42%,7.34%,44.1% (active),77.7% (active)
CCCCCCCC/C=C\CCCCCCCC(=O)NCCc1ccc(O)c(O)c1,22%,-11.3%,-70%,-11.4%,-4.3%,-29.9%,4.21%,-16.1%,1.26%,21%
COc1ccccc1C(=O)Nc1nc2ccccc2[nH]1,79.4% (active),72.7% (active),58.5% (active),75.2% (active),75.3% (active),75.4% (active),83.8% (active),66.3% (active),89.6% (active),93.8% (active)
CCOc1cccc(/C=N/NC(=S)Nc2ccccc2[N+](=O)[O-])c1O,70.3% (active),57.6% (active),44.9%,38.2% (active),66.1% (active),22.9%,65.2% (active),54% (active),39.7% (active),73.3% (active)
CCC1(O)C(=O)OCc2c1cc1n(c2=O)Cc2cc3cc(O)ccc3nc2-1 (stereo not given),94.8% (active),79.2% (active),68.8% (active),77.4% (active),84.6% (active),104% (active),91.4% (active),83.8% (active),24.9%,39.5%
